# Source: article PMC7862700, “An all-to-all approach to the identification of sequence-specific readers for epigenetic DNA modifications on cytosine”
# Legend:
# Assay in all cases: DAPPL (digital affinity profiling via proximity ligation, sequencing); 10 mM Tris-HCl pH 7.5, 50 mM NaCl, 1 mM DTT, 4% glycerol, room temperature, 30 min; GST-TFs on glutathione beads, 16-mer random dsDNA library, 0.1% formaldehyde crosslink after washing; high values mean tight binding
# Conditions in all cases: protein: recombinant; tags: N-terminal GST; dsDNA, one strand shown
# ELF4 = ELF4 (Homo sapiens, UniProt Q99607 1-663)
# ELF4, sequence (Q99607 whole entry, the tested form may be a part): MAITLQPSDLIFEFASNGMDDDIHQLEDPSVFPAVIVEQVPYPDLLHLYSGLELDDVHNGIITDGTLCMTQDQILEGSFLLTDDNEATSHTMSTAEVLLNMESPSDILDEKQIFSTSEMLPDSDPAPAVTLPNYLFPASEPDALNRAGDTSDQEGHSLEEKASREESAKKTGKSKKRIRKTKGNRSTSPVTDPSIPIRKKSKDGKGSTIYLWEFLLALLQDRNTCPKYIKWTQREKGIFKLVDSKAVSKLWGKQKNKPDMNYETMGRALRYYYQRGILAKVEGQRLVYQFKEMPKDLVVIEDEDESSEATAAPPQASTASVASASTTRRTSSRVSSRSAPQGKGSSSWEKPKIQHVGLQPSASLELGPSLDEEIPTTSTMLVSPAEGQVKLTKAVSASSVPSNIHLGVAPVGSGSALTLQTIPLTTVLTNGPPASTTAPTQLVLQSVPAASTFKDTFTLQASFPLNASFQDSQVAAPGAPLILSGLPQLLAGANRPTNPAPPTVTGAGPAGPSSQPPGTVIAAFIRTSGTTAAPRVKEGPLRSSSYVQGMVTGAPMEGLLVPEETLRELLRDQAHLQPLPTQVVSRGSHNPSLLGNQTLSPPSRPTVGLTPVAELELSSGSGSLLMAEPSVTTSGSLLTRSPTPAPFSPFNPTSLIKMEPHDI
# In short: (§1)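 Sequencing on an Illumina NextSeq500 followed washing, crosslinking with 0.1% formaldehyde, proximity ligation (BsaI/T4 ligase, 1 h, 37 °C) and PCR amplification of pools that had been incubated for 30 min at room temperature with 200 nmole of a random double-stranded 16-mer DNA library in Tris/NaCl/DTT/glycerol buffer. Each pool held DNA-barcoded human transcription factors, expressed in yeast as GST fusions and captured on glutathione beads, plus a tag-only sample. Binding signal is a hexamer's read frequency for a factor divided by its frequency in the tag-only sample.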
# ELK4 = target: T1, ELK4 (Homo sapiens, UniProt P28324-2 1-405)
# T1 sequence: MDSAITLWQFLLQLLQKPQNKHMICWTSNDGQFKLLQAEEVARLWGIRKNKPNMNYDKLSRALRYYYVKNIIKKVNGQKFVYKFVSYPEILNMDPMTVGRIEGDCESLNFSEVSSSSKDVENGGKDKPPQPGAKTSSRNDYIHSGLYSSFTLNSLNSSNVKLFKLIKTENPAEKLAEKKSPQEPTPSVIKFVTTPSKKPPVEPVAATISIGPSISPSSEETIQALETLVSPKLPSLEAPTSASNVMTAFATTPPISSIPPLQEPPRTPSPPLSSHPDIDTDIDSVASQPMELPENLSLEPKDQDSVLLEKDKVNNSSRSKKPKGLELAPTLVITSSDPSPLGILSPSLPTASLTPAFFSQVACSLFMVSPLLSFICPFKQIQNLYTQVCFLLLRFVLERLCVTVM
# In short: as §1
# ETV2 = target: T2, ETV2 (Homo sapiens, UniProt O00321 1-342)
# T2 sequence: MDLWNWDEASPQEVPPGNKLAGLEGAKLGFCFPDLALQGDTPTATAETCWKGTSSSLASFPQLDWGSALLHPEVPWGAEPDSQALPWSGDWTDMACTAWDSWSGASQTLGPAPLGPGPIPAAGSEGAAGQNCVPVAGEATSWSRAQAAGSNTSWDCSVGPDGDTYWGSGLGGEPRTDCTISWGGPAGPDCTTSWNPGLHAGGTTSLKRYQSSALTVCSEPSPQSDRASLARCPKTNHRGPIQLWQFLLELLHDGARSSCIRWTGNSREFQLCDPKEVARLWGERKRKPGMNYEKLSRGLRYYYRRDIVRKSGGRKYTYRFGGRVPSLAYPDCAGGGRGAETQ
# In short: as §1
# ELF3 = target: T3, ELF3 (Homo sapiens, UniProt P78545 1-371)
# T3 sequence: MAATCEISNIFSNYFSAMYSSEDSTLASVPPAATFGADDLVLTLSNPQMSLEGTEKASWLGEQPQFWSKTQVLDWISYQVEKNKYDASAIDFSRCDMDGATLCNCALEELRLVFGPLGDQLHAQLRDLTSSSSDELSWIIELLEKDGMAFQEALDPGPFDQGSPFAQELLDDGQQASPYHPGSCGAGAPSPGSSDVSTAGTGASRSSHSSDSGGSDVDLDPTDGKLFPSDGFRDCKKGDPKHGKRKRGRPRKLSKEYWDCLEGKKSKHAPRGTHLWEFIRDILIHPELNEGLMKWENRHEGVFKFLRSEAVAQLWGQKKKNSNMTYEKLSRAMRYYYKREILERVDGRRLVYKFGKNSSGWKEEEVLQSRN
# In short: as §1
# CRX = CRX (Homo sapiens, UniProt O43186 1-299)
# CRX, sequence (O43186 whole entry): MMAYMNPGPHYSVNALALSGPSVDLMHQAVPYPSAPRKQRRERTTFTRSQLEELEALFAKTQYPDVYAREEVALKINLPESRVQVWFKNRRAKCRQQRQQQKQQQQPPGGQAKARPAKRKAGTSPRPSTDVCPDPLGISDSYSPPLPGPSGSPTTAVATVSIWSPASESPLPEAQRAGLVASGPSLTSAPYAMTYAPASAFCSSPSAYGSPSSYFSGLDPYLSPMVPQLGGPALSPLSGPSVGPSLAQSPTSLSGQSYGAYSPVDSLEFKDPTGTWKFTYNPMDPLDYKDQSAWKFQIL
# In short: as §1
# ETV1 = ETV1 (Homo sapiens, UniProt P50549 1-477)
# ETV1, sequence (P50549 whole entry): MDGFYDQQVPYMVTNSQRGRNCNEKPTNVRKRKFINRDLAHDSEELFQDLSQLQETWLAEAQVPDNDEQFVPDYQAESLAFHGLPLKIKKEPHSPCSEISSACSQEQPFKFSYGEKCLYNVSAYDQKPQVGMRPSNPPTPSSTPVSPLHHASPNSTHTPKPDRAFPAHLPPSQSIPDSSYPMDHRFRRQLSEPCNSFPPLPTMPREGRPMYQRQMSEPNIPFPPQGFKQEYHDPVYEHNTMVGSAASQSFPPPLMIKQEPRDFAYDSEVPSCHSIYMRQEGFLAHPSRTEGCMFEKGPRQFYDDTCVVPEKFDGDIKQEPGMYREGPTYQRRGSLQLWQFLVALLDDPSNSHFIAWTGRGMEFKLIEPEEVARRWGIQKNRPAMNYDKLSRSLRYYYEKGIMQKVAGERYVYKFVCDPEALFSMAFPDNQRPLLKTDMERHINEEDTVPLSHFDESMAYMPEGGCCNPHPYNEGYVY
# In short: as §1
# ERF = target: T4, ERF (Homo sapiens, UniProt P50548 1-548)
# T4 sequence: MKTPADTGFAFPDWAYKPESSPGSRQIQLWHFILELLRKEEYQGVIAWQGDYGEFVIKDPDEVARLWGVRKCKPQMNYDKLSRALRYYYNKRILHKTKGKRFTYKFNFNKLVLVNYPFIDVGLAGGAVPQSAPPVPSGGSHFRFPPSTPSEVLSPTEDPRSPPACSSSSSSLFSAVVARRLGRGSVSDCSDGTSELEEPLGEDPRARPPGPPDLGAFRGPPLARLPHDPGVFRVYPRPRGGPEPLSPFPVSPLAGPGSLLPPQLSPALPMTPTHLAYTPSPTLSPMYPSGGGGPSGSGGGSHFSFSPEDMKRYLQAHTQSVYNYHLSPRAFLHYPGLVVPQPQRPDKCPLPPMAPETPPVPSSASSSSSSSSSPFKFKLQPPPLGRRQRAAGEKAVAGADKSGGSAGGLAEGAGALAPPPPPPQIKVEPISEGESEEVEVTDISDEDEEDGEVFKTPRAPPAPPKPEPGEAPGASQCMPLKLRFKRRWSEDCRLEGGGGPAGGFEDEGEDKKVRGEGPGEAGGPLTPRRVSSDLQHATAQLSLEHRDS
# In short: as §1
# ETV3L = target: T5, ETV3L (Homo sapiens, UniProt Q6ZN32 1-361)
# T5 sequence: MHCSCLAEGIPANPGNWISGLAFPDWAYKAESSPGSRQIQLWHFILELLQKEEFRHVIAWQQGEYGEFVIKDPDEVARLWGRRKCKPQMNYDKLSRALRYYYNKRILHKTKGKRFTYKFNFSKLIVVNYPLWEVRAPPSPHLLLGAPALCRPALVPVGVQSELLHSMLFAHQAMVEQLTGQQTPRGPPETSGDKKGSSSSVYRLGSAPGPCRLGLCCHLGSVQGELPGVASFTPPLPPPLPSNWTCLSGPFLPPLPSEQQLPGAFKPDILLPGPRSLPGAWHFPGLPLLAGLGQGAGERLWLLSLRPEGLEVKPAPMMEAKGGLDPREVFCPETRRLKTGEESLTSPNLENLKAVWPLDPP
# In short: as §1
# ELF5 = target: T6, ELF5 (Homo sapiens, UniProt Q9UKW6-2 1-255)
# T6 sequence: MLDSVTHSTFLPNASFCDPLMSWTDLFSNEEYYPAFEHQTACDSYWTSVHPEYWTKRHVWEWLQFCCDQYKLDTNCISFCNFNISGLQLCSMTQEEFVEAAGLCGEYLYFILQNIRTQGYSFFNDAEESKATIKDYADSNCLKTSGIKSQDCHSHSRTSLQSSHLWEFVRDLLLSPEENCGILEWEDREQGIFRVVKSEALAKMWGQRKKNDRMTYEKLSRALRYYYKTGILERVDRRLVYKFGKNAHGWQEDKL
# In short: as §1
# ETV3 = target: T7, ETV3 (Homo sapiens, UniProt P41162-2 1-143)
# T7 sequence: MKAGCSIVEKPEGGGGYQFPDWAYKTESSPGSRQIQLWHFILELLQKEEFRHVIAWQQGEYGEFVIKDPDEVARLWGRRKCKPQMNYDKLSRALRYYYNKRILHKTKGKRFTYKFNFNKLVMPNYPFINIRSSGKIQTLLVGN
# In short: as §1
# ETV6 = ETV6 (Homo sapiens, UniProt P41212 1-452)
# ETV6, sequence (P41212 whole entry): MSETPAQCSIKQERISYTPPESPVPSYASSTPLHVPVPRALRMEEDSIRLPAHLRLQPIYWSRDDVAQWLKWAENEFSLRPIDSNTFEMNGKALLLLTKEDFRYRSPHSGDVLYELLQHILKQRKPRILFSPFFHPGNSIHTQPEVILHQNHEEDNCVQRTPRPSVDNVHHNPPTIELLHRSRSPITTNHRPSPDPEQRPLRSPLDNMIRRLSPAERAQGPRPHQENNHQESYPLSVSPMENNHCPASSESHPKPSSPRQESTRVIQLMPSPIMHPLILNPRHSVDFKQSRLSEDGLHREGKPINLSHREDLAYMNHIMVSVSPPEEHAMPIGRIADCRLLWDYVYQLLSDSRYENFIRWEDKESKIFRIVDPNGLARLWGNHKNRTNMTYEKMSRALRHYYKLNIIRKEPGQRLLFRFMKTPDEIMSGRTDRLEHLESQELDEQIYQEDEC
# In short: as §1
sequence,measurement,setting,value
ATGGGG,binding signal,ELF4,"1.02 fold enrichment (6-mer frequency, TF over GST control)"
same,binding signal,ELK4,"1.03 fold enrichment (6-mer frequency, TF over GST control)"
same,binding signal,ETV2,"1.16 fold enrichment (6-mer frequency, TF over GST control)"
same,binding signal,ELF3,"1.06 fold enrichment (6-mer frequency, TF over GST control)"
same,binding signal,CRX,"1.03 fold enrichment (6-mer frequency, TF over GST control)"
same,binding signal,ETV1,"1.15 fold enrichment (6-mer frequency, TF over GST control)"
same,binding signal,ERF,"1.08 fold enrichment (6-mer frequency, TF over GST control)"
same,binding signal,ETV3L,"1.16 fold enrichment (6-mer frequency, TF over GST control)"
same,binding signal,ELF5,"1.1 fold enrichment (6-mer frequency, TF over GST control)"
same,binding signal,ETV3,"1.13 fold enrichment (6-mer frequency, TF over GST control)"
same,binding signal,ETV6,"1.18 fold enrichment (6-mer frequency, TF over GST control)"
